Assay results: PubChem BioAssay (EPA / NIEHS)
Results filed as inconclusive are left out. Activity calls are given as the source filed them. The calls were made as follows, unless noted: active = hit-call score of the fitted dose curve at least 0.9, where 1 is the maximum; inactive = score below 0.9.

Columns and labels:
[1] = read-out: Transforming Growth Factor (TGFB1), TGFB1 (gene 7040); assay: LTEA_HepaRG_TGFB1: Life Technologies and Expression Analysis (LTEA) Assay for Transforming Growth Factor (TGFB1) Transporter using HepaRG (AID 2283533); details: mRNA level, 48 h; actives raise or lower the signal
Summary of the method: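 HepaRG, 48 h post-plating, switched to serum-free induction medium; chemicals 100 uM top, half-log, 8 pts, 0.5% DMSO, dup; 48 h exposure; RNA → Fluidigm TaqMan qRT-PCR; norm ACTB/GAPDH/POLR2A; bidirectional fit vs DMSO.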

TIMP1, TIMP1 (gene 7076) = assay: LTEA_HepaRG_TIMP1: Life Technologies and Expression Analysis (LTEA) Assay for TIMP1 using HepaRG (AID 2283534); details: mRNA level, 48 h; actives raise or lower the signal
Summary of the method: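 Readout is TIMP1 mRNA level measured by qRT-PCR and normalized to three housekeeping genes. Human HepaRG cells were treated for 48 h in duplicate at eight concentrations up to 100 uM (0.5% DMSO); gain or loss fitted against DMSO.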

[2] = read-out: Tumor necrosis factor receptor 1 (TNFRSF1A), TNFRSF1A (gene 7132); assay: LTEA_HepaRG_TNFRSF1A: Life Technologies and Expression Analysis (LTEA) Assay for Tumor necrosis factor receptor 1 (TNFRSF1A) using HepaRG (AID 2283535); details: mRNA level, 48 h; actives raise or lower the signal
Summary of the method: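 Read-out is TNFRSF1A transcript level by TaqMan qRT-PCR, normalized to three housekeeping genes, scored as gain or loss of signal versus 0.5% DMSO. Human HepaRG cells received test chemicals for 48 h at up to 100 uM (half-log series).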

[3] = read-out: Thyroid Hormone Responsive (THRSP), THRSP (gene 7069); assay: LTEA_HepaRG_THRSP: Life Technologies and Expression Analysis (LTEA) Assay for Thyroid Hormone Responsive (THRSP) using HepaRG (AID 2283536); details: mRNA level, 48 h; actives raise or lower the signal
Summary of the method: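 THRSP transcript quantified by Fluidigm qRT-PCR against three housekeeping genes after 48 h chemical exposure of HepaRG cells in serum-free induction medium; eight-point half-log series, top 100 uM, 0.5% DMSO vehicle, duplicate wells.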

[4] = read-out: UDP glucuronosyltransferase (UGT1A1), UGT1A1 (gene 54658); assay: LTEA_HepaRG_UGT1A1: Life Technologies and Expression Analysis (LTEA) Assay for UDP glucuronosyltransferase (UGT1A1) using HepaRG (AID 2283538); details: mRNA level, 48 h; actives raise or lower the signal
Summary of the method: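 HepaRG, 48 h chemical exposure (top 100 uM, half-log 8-pt, 0.5% DMSO vehicle), duplicate wells; qRT-PCR (TaqMan, Fluidigm array) for UGT1A1 mRNA, housekeeping-normalized; bidirectional curve fit vs DMSO baseline.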

[5] = read-out: UDP glucuronosyltransferase (UGT1A6), UGT1A6 (gene 54578); assay: LTEA_HepaRG_UGT1A6: Life Technologies and Expression Analysis (LTEA) Assay for UDP glucuronosyltransferase (UGT1A6) using HepaRG (AID 2283539); details: mRNA level, 48 h; actives raise or lower the signal
Summary of the method: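 HepaRG, 48 h post-plating switch to serum-free induction medium; chemical 48 h, 100 uM top, half-log x8, duplicate, 0.5% DMSO. Phenobarbital 1mM induction control. UGT1A6 mRNA by TaqMan qRT-PCR; gain/loss fit vs DMSO.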

[6] = read-out: X-box binding protein 1 (XBP1), XBP1 (gene 7494); assay: LTEA_HepaRG_XBP1: Life Technologies and Expression Analysis (LTEA) Assay for X-box binding protein 1 (XBP1) using HepaRG (AID 2283540); details: mRNA level, 48 h; actives raise or lower the signal
Summary of the method: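 Transcript levels of XBP1, measured by qRT-PCR and normalised to three housekeeping genes, were fitted bidirectionally relative to 0.5% DMSO controls. Human HepaRG cells received eight-point half-log dilutions from 100 uM for 48 h.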

[7] = LTEA_HepaRG_LDH_cytotoxicity: Cytotoxicity Assessment in the Life Technologies and Expression Analysis (LTEA) Assay (AID 2283563; active = hit-call score of the fitted dose curve at least 0.9, where 1 is the maximum;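 as to AC50: LDH activity released into spent culture medium as a marker of cell death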)
Summary of the method: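 Cells were thawed and plated for 48 h. Medium was then replaced with serum-free induction medium. Chemicals (8 half-log points, maximum 100 uM, 0.5% DMSO) were added in duplicate for 48 h, after which spent medium was assayed for LDH.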

[8] = read-out: Cellular tumor antigen p53 (Homo sapiens) (UniProt P04637); assay: LTEA_HepaRG_TP53: Life Technologies and Expression Analysis (LTEA) Assay for Tumor Protein P53 (TP53) using HepaRG (AID 2283537); details: mRNA level, 48 h; actives raise or lower the signal
Summary of the method: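 Read-out is TP53 transcript level by microfluidic qRT-PCR, normalised to three housekeeping genes and fitted bidirectionally against DMSO. Human HepaRG cells received compounds for 48 h, highest concentration 100 uM.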

[9] = ATG_XTT_Cytotoxicity: Cytotoxicity Assessment in the Attagene TRANS-FACTORIAL HepG2 Assay (AID 2283584; active = hit-call score of the fitted dose curve at least 0.9, where 1 is the maximum)
Summary of the method: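 Cells: human HepG2, transiently transfected with MRTU reporter constructs. Exposure 24 h. Readout: XTT, cell number. Baseline/neg ctrl DMSO; loss-of-signal scored.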

Measured: AC50

Cellular tumor antigen p53 (Homo sapiens), sequence (P04637 whole entry, looked up): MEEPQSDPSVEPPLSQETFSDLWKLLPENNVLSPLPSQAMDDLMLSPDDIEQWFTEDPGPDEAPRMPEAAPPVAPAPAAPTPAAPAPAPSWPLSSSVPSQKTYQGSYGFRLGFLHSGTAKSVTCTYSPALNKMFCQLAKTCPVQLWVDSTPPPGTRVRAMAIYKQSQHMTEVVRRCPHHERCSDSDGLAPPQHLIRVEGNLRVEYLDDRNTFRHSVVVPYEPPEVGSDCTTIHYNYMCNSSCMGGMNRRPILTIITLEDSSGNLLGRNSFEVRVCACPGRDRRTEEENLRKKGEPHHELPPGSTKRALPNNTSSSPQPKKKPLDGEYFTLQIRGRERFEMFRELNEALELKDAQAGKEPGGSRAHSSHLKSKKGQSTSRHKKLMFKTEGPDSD

CCc1cnc(C2=NC(C)(C(C)C)C(=O)N2)c(C(=O)O)c1 (stereo not drawn)
not listed: [8] | [9]
inactive: all other assays above

CCCSP(=O)(OCC)Oc1ccc(Br)cc1Cl (stereo not drawn)
active: [4] 15.1 µM
not listed: [9]
inactive: all other assays above

CC(COc1ccc(Oc2ccccc2)cc1)Oc1ccccn1 (stereo not drawn)
active: [3] 16.3 µM | [4] 8.3 µM
not listed: [8] | [9]
inactive: all other assays above

CCCCSP(=O)(SCCCC)SCCCC
active: [7] 63.5 µM
not listed: [8] | [9]
inactive: all other assays above

COP(=O)(OC)C(O)C(Cl)(Cl)Cl (stereo not drawn)
active: TIMP1, TIMP1 (gene 7076) 0.0702 µM | [2] 0.109 µM | [4] 0.0534 µM | [5] 0.103 µM
not listed: [9]
inactive: all other assays above

C#CCC1=C(C)C(OC(=O)C2C(C=C(C)C)C2(C)C)CC1=O (stereo not drawn)
active: [3] 88.9 µM
inactive: all other assays above

CCc1cccc(C)c1N(C(=O)CCl)C(C)COC (stereo not drawn)
active: [4] 20.5 µM
inactive: all other assays above

O=C(O)c1cc(Oc2ccc(C(F)(F)F)cc2Cl)ccc1[N+](=O)[O-]
active: [4] 22.7 µM
not listed: [8] | [9]
inactive: all other assays above

CCNc1nc(Cl)nc(NC(C)(C)C#N)n1
active: [4] 3.53 µM
not listed: [9]
inactive: all other assays above

CC(C)=CC1C(C(=O)OCN2C(=O)C3=C(CCCC3)C2=O)C1(C)C (stereo not drawn)
not listed: [9]
inactive: all other assays above

CC(=NC#N)N(C)Cc1ccc(Cl)nc1
active: [4] 50 µM
not listed: [8] | [9]
inactive: all other assays above

CC(Oc1cccc(Cl)c1)C(=O)O (stereo not drawn)
active: [4] 10.1 µM
not listed: [9]
inactive: all other assays above

Cc1nn(-c2cc(NS(C)(=O)=O)c(Cl)cc2Cl)c(=O)n1C(F)F
active: [4] 18.4 µM
not listed: [8] | [9]
inactive: all other assays above

C[Si](Cn1cncn1)(c1ccc(F)cc1)c1ccc(F)cc1
active: [1] 34.1 µM | [2] 50 µM | [3] 5.9 µM | [4] 66.3 µM | [5] 50 µM | [6] 90 µM | [7] 33.4 µM
inactive: TIMP1, TIMP1 (gene 7076)

COc1ccc(C(=CC(=O)N2CCOCC2)c2ccc(Cl)cc2)cc1OC
active: [3] 63.8 µM | [4] 11.1 µM
inactive: all other assays above

C[N+]1(C)CCCCC1
not listed: [8] | [9]
inactive: all other assays above

Nc1nc(N)nc(NC2CC2)n1
not listed: [9]
inactive: all other assays above
